# Source: publication PMC5540273 (PLoS ONE, 2017)
# Like-named read-outs stand apart in the source and are kept apart here.
# Experiments:
# TAOK3 = conditions: concentration: 1 μM, replicates: in singlicate; n = 1
# TBK1 = conditions: concentration: 1 μM, replicates: in singlicate; n = 1
# TEC = conditions: concentration: 1 μM, replicates: in singlicate; n = 1
# TESK1 = conditions: concentration: 1 μM, replicates: in singlicate; n = 1
# TGFBR1 = conditions: n = 1
# TGFBR2 = conditions: concentration: 1 μM, replicates: in singlicate; n = 1
# TIE1 = conditions: concentration: 1 μM, replicates: in singlicate; n = 1
# TIE2 = test system: T1, TIE2; conditions: concentration: 1 μM, replicates: in singlicate; n = 1
# T1 construct: gene TEK
# TLK1 = conditions: concentration: 1 μM, replicates: in singlicate; n = 1
# TLK2 = conditions: concentration: 1 μM, replicates: in singlicate; n = 1
# TNIK = conditions: concentration: 1 μM, replicates: in singlicate; n = 1
# TNK1 = conditions: concentration: 1 μM, replicates: in singlicate; n = 1
# TNK2 = conditions: concentration: 1 μM, replicates: in singlicate; n = 1
# TNNI3K = conditions: concentration: 1 μM, replicates: in singlicate; n = 1
# TRKA = test system: T2, TRKA; conditions: concentration: 1 μM, replicates: in singlicate; n = 1
# T2 construct: gene NTRK1
# TRKB = conditions: concentration: 1 μM, replicates: in singlicate; n = 1
# TRKC = test system: T3, TRKC; conditions: concentration: 1 μM, replicates: in singlicate; n = 1
# T3 construct: gene NTRK3
# TRPM6 = conditions: concentration: 1 μM, replicates: in singlicate; n = 1
# TSSK1B = conditions: concentration: 1 μM, replicates: in singlicate; n = 1
# TSSK3 = conditions: concentration: 1 μM, replicates: in singlicate; n = 1
# [1] = concentration: 1 μM, replicates: in singlicate
# 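Note: KINOMEscan kinase panel screen.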
smiles,measurement,setting,value
CCn1c(-c2ccccn2)nc2cnccc21 [SB-736398],%Inh,TAOK3,0%
same,%Inh,TBK1,0%
same,%Inh,TEC,0%
same,%Inh,TESK1,0%
same,%Inh,TGFBR1; [1],21%
same,%Inh,TGFBR2,10%
same,%Inh,TIE1,0%
same,%Inh,TIE2,0%
same,%Inh,TLK1,0%
same,%Inh,TLK2,0%
same,%Inh,TNIK,0%
same,%Inh,TNK1,7%
same,%Inh,TNK2,9%
same,%Inh,TNNI3K,0%
same,%Inh,TRKA,0%
same,%Inh,TRKB,59%
same,%Inh,TRKC,52%
same,%Inh,TRPM6,0%
same,%Inh,TSSK1B,5%
same,%Inh,TSSK3,12%
O=C(Nc1n[nH]c2cc(-c3cccc(F)c3F)ccc12)C1CC1 [SB-733894],%Inh,TAOK3,16%
same,%Inh,TBK1,18%
same,%Inh,TEC,4%
same,%Inh,TESK1,8%
same,%Inh,TGFBR1; [1],1%
same,%Inh,TGFBR2,14%
same,%Inh,TIE1,0%
same,%Inh,TIE2,17%
same,%Inh,TLK1,0%
same,%Inh,TLK2,5%
same,%Inh,TNIK,72%
same,%Inh,TNK1,10%
same,%Inh,TNK2,2%
same,%Inh,TNNI3K,0%
same,%Inh,TRKA,38%
same,%Inh,TRKB,11%
same,%Inh,TRKC,34%
same,%Inh,TRPM6,0%
same,%Inh,TSSK1B,0%
same,%Inh,TSSK3,0%
COc1ccc(Nc2nccc(-c3cccc(NC(=O)c4cc5cc(F)ccc5[nH]4)c3)n2)cc1 [GSK1229782],%Inh,TAOK3,0%
same,%Inh,TBK1,24%
same,%Inh,TEC,19%
same,%Inh,TESK1,34%
same,%Inh,TGFBR1; [1],17%
same,%Inh,TGFBR2,10%
same,%Inh,TIE1,0%
same,%Inh,TIE2,17%
same,%Inh,TLK1,4%
same,%Inh,TLK2,0%
same,%Inh,TNIK,84%
same,%Inh,TNK1,0%
same,%Inh,TNK2,16%
same,%Inh,TNNI3K,0%
same,%Inh,TRKA,52%
same,%Inh,TRKB,36%
same,%Inh,TRKC,47%
same,%Inh,TRPM6,33%
same,%Inh,TSSK1B,22%
same,%Inh,TSSK3,35%
Fc1cc(Cl)ccc1Nc1ccnc2cc(I)ccc12 [GW551191],%Inh,TAOK3,0%
same,%Inh,TBK1,11%
same,%Inh,TEC,22%
same,%Inh,TESK1,12%
same,%Inh,TGFBR1; [1],17%
same,%Inh,TGFBR2,50%
same,%Inh,TIE1,0%
same,%Inh,TIE2,0%
same,%Inh,TLK1,21%
same,%Inh,TLK2,0%
same,%Inh,TNIK,31%
same,%Inh,TNK1,6%
same,%Inh,TNK2,10%
same,%Inh,TNNI3K,15%
same,%Inh,TRKA,0%
same,%Inh,TRKB,37%
same,%Inh,TRKC,24%
same,%Inh,TRPM6,0%
same,%Inh,TSSK1B,32%
same,%Inh,TSSK3,3%
Cl.c1ccc(-c2n[nH]cc2-c2ccnc(-c3ccc(CN4CCOCC4)cc3)c2)nc1 [GW776245],%Inh,TAOK3,0%
same,%Inh,TBK1,61%
same,%Inh,TEC,17%
same,%Inh,TESK1,6%
same,%Inh,TGFBR1; 1 µM,94.5%
same,%Inh,TGFBR2,87%
same,%Inh,TIE1,0%
same,%Inh,TIE2,24%
same,%Inh,TLK1,0%
same,%Inh,TLK2,0%
same,%Inh,TNIK,30%
same,%Inh,TNK1,42%
same,%Inh,TNK2,0%
same,%Inh,TNNI3K,0%
same,%Inh,TRKA,0%
same,%Inh,TRKB,0%
same,%Inh,TRKC,0%
same,%Inh,TRPM6,0%
same,%Inh,TSSK1B,0%
same,%Inh,TSSK3,0%
COc1cc2nccc(Nc3ccc(NC(=O)c4ccc(C)cc4)c(O)c3)c2cc1OC.Cl [GW440132],%Inh,TAOK3,0%
same,%Inh,TBK1,0%
same,%Inh,TEC,3%
same,%Inh,TESK1,25%
same,%Inh,TGFBR1; [1],0%
same,%Inh,TGFBR2,0%
same,%Inh,TIE1,6%
same,%Inh,TIE2,0%
same,%Inh,TLK1,0%
same,%Inh,TLK2,0%
same,%Inh,TNIK,0%
same,%Inh,TNK1,26%
same,%Inh,TNK2,48%
same,%Inh,TNNI3K,4%
same,%Inh,TRKA,36%
same,%Inh,TRKB,0%
same,%Inh,TRKC,0%
same,%Inh,TRPM6,5%
same,%Inh,TSSK1B,3%
same,%Inh,TSSK3,18%
Cc1ccc(NC(=O)Nc2cc(C(C)(C)C)nn2-c2ccccc2)cc1 [GSK1014915],%Inh,TAOK3,0%
same,%Inh,TBK1,0%
same,%Inh,TEC,11%
same,%Inh,TESK1,13%
same,%Inh,TGFBR1; [1],18%
same,%Inh,TGFBR2,1%
same,%Inh,TIE1,9%
same,%Inh,TIE2,0%
same,%Inh,TLK1,2%
same,%Inh,TLK2,0%
same,%Inh,TNIK,0%
same,%Inh,TNK1,0%
same,%Inh,TNK2,15%
same,%Inh,TNNI3K,21%
same,%Inh,TRKA,0%
same,%Inh,TRKB,28%
same,%Inh,TRKC,26%
same,%Inh,TRPM6,24%
same,%Inh,TSSK1B,2%
same,%Inh,TSSK3,14%
